# In PubChem BioAssay (NCI):
# The panel holds about 79,000 compounds, 15% with a hit somewhere; the sample as a whole holds those more often. Values without a mark were called inactive. Calls of active or inactive are those of the source. Rule as the data show it: active = growth inhibition above about 70%; inactive = the rest.
# Key:
# [1] = NCI Yeast Anticancer Drug Screen. Data for the rad52 strain (AID 147);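 also: 0% = growth of vehicle-treated control cultures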; conditions: S. cerevisiae rad52 mutant growth inhibition, active compounds read high
# Outline: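 DNA repair-defective yeast; compound exposure; growth scored against vehicle controls.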
# [2] = NCI Yeast Anticancer Drug Screen. Data for the wt1 strain (AID 149);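 also: 0% = growth of vehicle-treated wt1 cultures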; conditions: S. cerevisiae wt1 strain (SPY 50644) growth inhibition, active compounds read high
# Outline: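 Yeast wt1 strain exposed to compounds; growth inhibition measured relative to vehicle-treated controls.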
# [3] = NCI Yeast Anticancer Drug Screen. Data for the rad50EPP+ strain (AID 151);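 also: 0% = growth of vehicle-treated control cultures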; conditions: S. cerevisiae rad50 mutant strain, active compounds read high
# Outline: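 rad50EPP+ yeast treated with test compounds. Readout: growth vs vehicle control.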
# [4] = NCI Yeast Anticancer Drug Screen. Data for the mgt1 strain (AID 153); conditions: S. cerevisiae mgt1 mutant growth inhibition, active compounds read high
# Outline: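 Growth inhibition relative to vehicle controls was scored for the mgt1 yeast strain after compound exposure.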
# [5] = NCI Yeast Anticancer Drug Screen. Data for the rad50 strain (AID 155);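 also: 0% = growth of vehicle-only cultures of the same strain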; conditions: S. cerevisiae rad50 strain growth inhibition, active compounds read high
# Outline: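 Yeast carrying a defined DNA repair defect were exposed to test compounds, and growth was compared with vehicle-treated controls to give percent inhibition.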
# [6] = NCI Yeast Anticancer Drug Screen. Data for the mec2-1 strain (AID 157); conditions: S. cerevisiae mec2-1 strain, active compounds read high
# Outline: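 Growth inhibition is read against vehicle-treated controls after compound exposure of the mec2-1 yeast strain, which is defective in DNA damage repair or cell cycle control.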
# [7] = NCI Yeast Anticancer Drug Screen. Data for the rad14 strain (AID 159);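 also: 0% = growth of vehicle-treated control cultures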; conditions: S. cerevisiae rad14 strain growth inhibition, active compounds read high
# Outline: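 Yeast cells carrying a defined DNA-repair defect were exposed to compounds, and growth inhibition was calculated relative to vehicle-treated control cultures.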
# [8] = NCI Yeast Anticancer Drug Screen. Data for the sgs1 mgt1 strain (AID 161);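 also: 0% = growth of cultures given vehicle only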; conditions: S. cerevisiae sgs1 mgt1 strain, active compounds read high
# Outline: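 Compounds are added to genetically altered yeast, and growth is compared with cultures given vehicle alone to give percent inhibition.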
# [9] = NCI Yeast Anticancer Drug Screen. Data for the CLN2oe strain (AID 163);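 also: 0% = growth of vehicle-only control cultures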; conditions: S. cerevisiae CLN2oe strain, active compounds read high
# Outline: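 Compound-treated yeast; growth vs vehicle ctrl = % inhibition. Genetically altered strain (cell-cycle control).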
# [10] = NCI Yeast Anticancer Drug Screen. Data for the cln2 rad14 strain (AID 165);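 also: 0% = growth equal to vehicle treated cultures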; conditions: S. cerevisiae cln2 rad14 strain, active compounds read high
# Outline: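 Growth inhibition, relative to vehicle-treated controls, is the read-out. The test organism is a yeast strain with defined genetic alterations, cln2 rad14.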
# [11] = NCI Yeast Anticancer Drug Screen. Data for the bub3 strain (AID 167); conditions: S. cerevisiae bub3 mutant strain, active compounds read high
# Outline: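 Compounds were applied to a genetically altered yeast strain carrying a cell-cycle control defect. Growth inhibition was scored against vehicle-treated controls.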
# [12] = at 5.0 µM (retest, dose inferred, filed as 0.5)
# [13] = at 50.0 µM (retest, dose inferred, filed as 5.0)
smiles,measurement,setting,value
Cn1cc(NC(=O)c2cc(NC(=O)CN=C(N)N)cn2C)cc1C(=O)NCCC(=N)N,growth inhibition,[1]; at 1.2 µM,21%
same,growth inhibition,[1]; at 3.7 µM,7%
same,growth inhibition,[1]; at 11.0 µM,56%
same,growth inhibition,[1]; at 33.0 µM,97% (active)
same,growth inhibition,[1]; at 100.0 µM,98% (active)
same,growth inhibition,[2]; at 1.2 µM,17%
same,growth inhibition,[2]; at 3.7 µM,26%
same,growth inhibition,[2]; at 11.0 µM,24%
same,growth inhibition,[2]; at 33.0 µM,85% (active)
same,growth inhibition,[2]; at 100.0 µM,96% (active)
same,growth inhibition,[3]; at 1.2 µM,19%
same,growth inhibition,[3]; at 3.7 µM,1%
same,growth inhibition,[3]; at 11.0 µM,24%
same,growth inhibition,[3]; at 33.0 µM,73% (active)
same,growth inhibition,[3]; at 100.0 µM,96% (active)
same,growth inhibition,[4]; at 1.2 µM,1%
same,growth inhibition,[4]; at 3.7 µM,6%
same,growth inhibition,[4]; at 11.0 µM,5%
same,growth inhibition,[4]; at 33.0 µM,94% (active)
same,growth inhibition,[4]; at 100.0 µM,99% (active)
same,growth inhibition,[5]; at 1.2 µM,0%
same,growth inhibition,[5]; at 3.7 µM,4%
same,growth inhibition,[5]; [12],-30%
same,growth inhibition,[5]; at 11.0 µM,67%
same,growth inhibition,[5]; at 33.0 µM,97% (active)
same,growth inhibition,[5]; [13],87% (active)
same,growth inhibition,[5]; at 50.0 µM,89.2% (active)
same,growth inhibition,[5]; at 100.0 µM,97% (active)
same,growth inhibition,[6]; at 1.2 µM,20%
same,growth inhibition,[6]; at 3.7 µM,18%
same,growth inhibition,[6]; [12],-11%
same,growth inhibition,[6]; at 11.0 µM,31%
same,growth inhibition,[6]; at 33.0 µM,95% (active)
same,growth inhibition,[6]; [13],44%
same,growth inhibition,[6]; at 50.0 µM,87.5% (active)
same,growth inhibition,[6]; at 100.0 µM,99% (active)
same,growth inhibition,[7]; at 1.2 µM,18%
same,growth inhibition,[7]; at 3.7 µM,-2%
same,growth inhibition,[7]; at 11.0 µM,35%
same,growth inhibition,[7]; at 33.0 µM,97% (active)
same,growth inhibition,[7]; at 100.0 µM,98% (active)
same,growth inhibition,[8]; [12],7%
same,growth inhibition,[8]; [13],11%
same,growth inhibition,[8]; at 50.0 µM,84.6% (active)
same,growth inhibition,[9]; at 1.2 µM,-1%
same,growth inhibition,[9]; at 3.7 µM,0%
same,growth inhibition,[9]; at 11.0 µM,16%
same,growth inhibition,[9]; at 33.0 µM,96% (active)
same,growth inhibition,[9]; at 100.0 µM,97% (active)
same,growth inhibition,[10]; [12],-13%
same,growth inhibition,[10]; [13],28%
same,growth inhibition,[10]; at 50.0 µM,68.5%
same,growth inhibition,[11]; at 1.2 µM,11%
same,growth inhibition,[11]; at 3.7 µM,18%
same,growth inhibition,[11]; [12],6%
same,growth inhibition,[11]; at 11.0 µM,2%
same,growth inhibition,[11]; at 33.0 µM,93% (active)
same,growth inhibition,[11]; [13],70% (active)
same,growth inhibition,[11]; at 50.0 µM,87.3% (active)
same,growth inhibition,[11]; at 100.0 µM,97% (active)
